Assay results published in publication PMC6925144, “A prospective compound screening contest identified broader inhibitors for Sirtuin 1” (Scientific Reports, 2019).
Over roughly 3,200 compounds, “TSA(with NAD+) / Primary screening (TSA) / delta Tm (K)” has its median near -0.04; the highest 2% begin near 0.37. For the sample, the highest values were picked, then their nearest neighbours and some compounds at random.

These compounds were tested against NAD-dependent deacetylase Sirtuin 1 (human, UniProt Q96EB6) (assay: primary screen, delta tm). Settings: 10 µM.
Set-up: single well (n = 1, as 'the same TSA')
Method: A total of 3,192 compounds extracted from the proposed lists were first screened by thermal shift assay (TSA), which determined a melting temperature shift (ΔTm) of Sirtuin 1 upon the addition of a test compound at a concentration of 10 µM (n = 1) with primary hit criteria of ΔTm > 0.45 K or ΔTm < −1.5 K. Primary hits (48 compounds) were retested in the same assay at three concentrations (5, 10, 20 µM, n = 4) for hit confirmation and for dose-dependency check. Secondary hits (41 compounds) were checked their selectivity for Sirtuin 1 based on counterscreening on unrelated protein targets (bovine carbonic anhydrase (CA) and recombinant SH2 domain of hABL1 kinase (ABL1)) at three different concentrations (5, 10, 20 µM, n = 4), which yielded 38 hit compounds, hereafter referred to as TSA hits. The TSA screening above was conducted in the absence of NAD+. As noted, the structure of Sirtuin 1 is different in the presence of NAD+ and substrate. The chemical profile of TSA hits found from the different conditions could be different. […] As a result, 39 TSA hits were found.

Sequence of NAD-dependent deacetylase Sirtuin 1 (Q96EB6 2-747 limits assumed): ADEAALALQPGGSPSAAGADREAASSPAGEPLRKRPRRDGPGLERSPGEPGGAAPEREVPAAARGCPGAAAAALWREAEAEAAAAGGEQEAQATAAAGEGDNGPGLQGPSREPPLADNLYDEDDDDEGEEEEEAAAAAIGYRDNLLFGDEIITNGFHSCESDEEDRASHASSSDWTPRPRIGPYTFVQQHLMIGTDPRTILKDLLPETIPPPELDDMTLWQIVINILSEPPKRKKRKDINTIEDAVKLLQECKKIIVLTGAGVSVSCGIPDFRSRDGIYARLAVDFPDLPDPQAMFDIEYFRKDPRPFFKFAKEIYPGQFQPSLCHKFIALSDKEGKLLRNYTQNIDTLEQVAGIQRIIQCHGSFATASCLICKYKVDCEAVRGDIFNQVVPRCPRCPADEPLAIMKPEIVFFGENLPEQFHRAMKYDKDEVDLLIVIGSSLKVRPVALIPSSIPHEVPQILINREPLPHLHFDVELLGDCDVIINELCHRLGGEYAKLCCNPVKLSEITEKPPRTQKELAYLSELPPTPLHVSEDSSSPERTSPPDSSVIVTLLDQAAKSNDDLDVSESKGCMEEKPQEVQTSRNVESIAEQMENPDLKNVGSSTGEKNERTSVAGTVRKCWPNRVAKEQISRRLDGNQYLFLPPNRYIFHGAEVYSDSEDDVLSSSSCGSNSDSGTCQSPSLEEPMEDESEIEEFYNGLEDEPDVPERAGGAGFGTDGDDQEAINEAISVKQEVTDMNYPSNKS

SMILES	TSA(with NAD+) / Primary screening (TSA) / delta Tm (K)
COc1cc(/C=N/NC(=O)c2cc3c(s2)CCCC3)ccc1OCC(=O)Nc1ccc(C)cc1	0.52
Cc1c(C=C2C(=O)NC(=S)NC2=O)c2ccccn2c1C(=O)c1cccc([N+](=O)[O-])c1	-0.03
COC(=O)c1cc(NC(=O)CN2C(=O)NC(C)(c3ccc4ccccc4c3)C2=O)cc(C(=O)OC)c1 (stereo not drawn)	0.19
CCCOC(=O)c1ccc(NC(=O)c2cccc(S(=O)(=O)N(C)c3ccc(OC)cc3)c2)cc1	0.29
CN1CCC(Sc2ccc3ccccc3c2)C1=O (stereo not drawn)	-0.19
C=CCOc1ccc(C2C(C(=O)c3ccc(C)o3)=C(O)C(=O)N2CCCN2CCOCC2)cc1 (stereo not drawn)	-0.04
Cc1cc(F)ccc1N1CCCC(Nc2ccc3nnnn3n2)C1 (stereo not drawn)	0.68
O=C1NC(=S)NC(=O)C1=Cc1cn(-c2ccccc2)nc1-c1cc2ccccc2oc1=O	-0.05
CCn1cc(C2CCN(C(=O)Cc3cnc4ccccc4c3)CC2)cn1	0.68
COc1cccc(NC(=O)c2cccc(S(=O)(=O)N(C)c3ccc(C)cc3)c2)c1	-0.06
O=c1cc(CSc2ncc(C(F)(F)F)cc2Cl)nc2ccccn12	-0.23
CC1CN(C(=O)/C=C/c2ccc(C(=O)O)cc2)CC(C)(C)O1 (stereo not drawn)	-0.13
O=c1c2ccccc2ncn1CC(O)c1ccccc1Cl (stereo not drawn)	0.38
O=C(NN/C=C1/C(=O)N(c2cccc(C(F)(F)F)c2)C(=O)c2ccccc21)c1cccc(S(=O)(=O)Nc2ccccc2Cl)c1	0.99
COc1ccc(CN2C(=O)/C(=C/NNC(=O)CC34CC5CC(CC(C5)C3)C4)c3ccccc3C2=O)cc1	0.06
Cc1ccc(OCCN)cc1	0.15
O=C(CCc1ccc2c(c1)OCO2)N1CCc2[nH]c3ccccc3c2C1	-0.01
O=C(COc1ccccc1C(=O)Nc1ccc(S(=O)(=O)Nc2nccs2)cc1)Nc1cccc(C(F)(F)F)c1	0.82
Cc1nc(-c2ccc(CCNC(=O)c3ccc(NC(=O)c4cccs4)cc3)s2)cs1	0.58
COc1cccc(-c2nc(CSc3nnc(-c4ccco4)n3Cc3ccccc3)cs2)c1	-0.16
c1ccc(-c2[nH]c3c(ccc4ccccc43)c2-c2ccccc2)cc1	0.29
CCCCOc1cc(C2NC(N)=Nc3nc4ccccc4n32)ccc1OC (stereo not drawn)	-0.22

SMILES	TSA(with NAD+) / Primary screening (TSA) / delta Tm (K)
CN(CCC#N)C(=O)C(C)(C)c1ccccc1	-0.08
O=C(CN1CCc2ccccc21)Nc1cnc2ccccc2c1	-0.13
CC(OC(=O)c1cc2c(s1)CCCC2)C(=O)Nc1ccc(C(N)=O)cc1 (stereo not drawn)	0.01
O=C(CCc1ccccc1)Nc1ccccc1Cc1ccccc1	-0.06
COc1ccnc(N2CCN(C(=O)c3ccc(C(N)=O)s3)CC2)n1	-0.13
CN(c1ccccc1)S(=O)(=O)c1cccc(NC(=O)c2ccc(C(N)=O)cc2)c1	-0.01
O=C(NC(=S)Nc1ccc(-c2nc3ccccc3[nH]2)cc1)C12CC3CC(CC(C3)C1)C2	0.43
O=C1/C(=C/c2ccc(OC(F)F)cc2OC(F)F)Oc2cc(O)ccc21	0.37
Cc1ccc(OCc2nc3ccccc3n2Cc2ccccc2)cc1	-0.21
Cc1c(CCC#N)c(Cl)n2c(nc3ccccc32)c1C#N	-0.03
Cc1nc(COc2ccc(C(=O)Nc3ccc(S(=O)(=O)Nc4cccc(F)c4)cc3)cc2)cs1	-0.14
O=C1/C(=C/c2cccc(O)c2)Oc2cc(O)ccc21	-0.14
CC1CCCN(CCCNC(=O)CCc2cc3ccccc3[nH]c2=O)C1 (stereo not drawn)	0.11
O=c1c2ccncc2ncn1CC(O)c1cccc(Cl)c1 (stereo not drawn)	-0.03
O=C(COC(=O)C1=COCCO1)Nc1cccc2c1C(=O)c1ccccc1C2=O	0.01
Cn1c(-c2ccccc2)c(C=O)c2ccccc21	-0.32
Cc1oc2nc[nH]c(=O)c2c1C(=O)OC(C)C(=O)N1CCOCC1 (stereo not drawn)	-0.06
O=C(O)c1nc(Nc2ccc(Cl)cc2)c2ccccc2n1	-0.11
COc1ccc(C(=O)NC2CCCC2(C)CO)cc1-c1ccccn1 (stereo not drawn)	-0.23
COc1ccccc1NS(=O)(=O)c1cccc(NC(=O)c2oc3ccccc3c2CSC)c1	-0.08
CN(c1ccccc1)S(=O)(=O)c1cccc(C(=O)NCCc2c[nH]c3ccccc23)c1	0.17
CC(=O)Nc1ccc(NC(=O)c2cccc(S(=O)(=O)N(C)c3ccc(C)cc3)c2)cc1	-0.04

SMILES	TSA(with NAD+) / Primary screening (TSA) / delta Tm (K)
CN(c1ccccc1)S(=O)(=O)c1cccc(NC(=O)COC(=O)C23CC4CC(CC(C4)C2)C3)c1	0.13
O=C1/C(=C/c2ccccc2OC(F)F)Oc2cc(O)ccc21	0.15
CCCNc1nnc(S)s1	-0.33
Cc1ccc(C(=O)Nc2nc3ccc(NS(=O)(=O)c4ccc5c(c4)CCC(=O)N5)cc3s2)s1	0.46
Cc1ccccc1-c1nnn(Cc2cc(=O)oc3c(C)c(C)ccc23)n1	-0.18
O=C(CN1CCN(Cc2cscn2)CC1)NC(c1ccccc1)C1CC1 (stereo not drawn)	0.03
C/C(=N/N)c1ccc2c(c1)-c1ccccc1C2	-0.14
COc1ccccc1-c1noc(C(C)NC(=O)C(C)NC(C)=O)n1 (stereo not drawn)	-0.01
NC(=O)C1CCN(c2nc(-c3cccnc3)nc3sc4c(c23)CCCC4)CC1	0.48
CN1C(=O)c2oc3ccccc3c(=O)c2C1c1ccccc1F (stereo not drawn)	0.01
COC(=O)c1ccc(C2NC(=O)NC3=C2C(=O)N(CC(C)O)C3)cc1 (stereo not drawn)	-0.05
O=c1c2ccccc2ncn1CC(O)c1cccc(F)c1 (stereo not drawn)	-0.19
Cc1ccc([N+](=O)[O-])cc1S(=O)(=O)Nc1ccc(C(=O)OC(C)C(=O)NC23CC4CC(CC(C4)C2)C3)cc1 (stereo not drawn)	0.76
O=C(O)c1cnc2c(c1)c(=O)[nH]c(=O)n2Cc1ccccc1	-0.13
O=C(Nc1ccc(N2CCN(Cc3ccccc3)CC2)cc1)c1cccc2cccnc12	0.01
Cc1nc(-c2ccc(CCNC(=O)c3ccc(NC(N)=O)cc3)s2)cs1	0.08
CCCOc1ccc(C2C(C(=O)c3ccc(F)cc3)=C(O)C(=O)N2CCCN2CCOCC2)cc1 (stereo not drawn)	0.06
COc1ccc(NC(=O)c2cccc(S(=O)(=O)N(C)c3ccc(OC)cc3)c2)cc1	-0.02
Cc1ccc(N(C)S(=O)(=O)c2cccc(C(=O)Nc3ccncc3)c2)cc1	-0.15
COC(C)CN (stereo not drawn)	-0.12
CC(=O)Nc1ccc(NC(=O)c2cccc(C(N)=O)c2)cc1C	-0.12
CN(C)c1ccc(S(N)(=O)=O)cc1N	-0.04

SMILES	TSA(with NAD+) / Primary screening (TSA) / delta Tm (K)
CCCn1c(NC(=O)c2ccc3c(c2)CCC(=O)N3)nc2ccccc21	0.15
Cc1ccc(C(=O)Nc2ccc(N3CCN(Cc4ccccc4)CC3)cc2)cc1NC(=O)c1ccco1	0.12
Nc1nc(COC(=O)c2cccc(NC(=O)c3cccs3)c2)nc(Nc2ccccc2)n1	0.42
NC(=O)c1csc(C(=O)NCCc2cc(F)cc3c2OCOC3)c1	-0.03
O=C(CSc1nnc(NCC2CCCO2)s1)Nc1nc(-c2cc(F)ccc2F)cs1 (stereo not drawn)	0.01
NC(=O)c1ccc(NC(=O)COC(=O)c2cc3c(s2)CCCCC3)cc1	-0.13
O=C1NC(=O)c2ccccc2/C1=C\NNC(=O)C12CC3CC(CC(C3)C1)C2	0.48
Cc1cc(C=C2C(=O)NC(=S)NC2=O)c(C)n1-c1ccc(F)cc1	-0.48
O=C1/C(=C/c2cnn(-c3ccccc3)c2)Oc2cc(O)ccc21	0.99
COc1ccc(CCn2c(C)cc(C(=O)COC(=O)C34CC5CC(CC(O)(C5)C3)C4)c2C)cc1	-0.19
NC(=O)C1CCN(c2ncnc3sc4c(c23)CCCCC4)CC1	0.26
Cc1ccc(N(C)S(=O)(=O)c2cccc(C(=O)Nc3ccc4c(c3)C(=O)N(C)C4=O)c2)cc1	0.89
CSc1cccc(NC(=O)c2cccc(S(=O)(=O)N(C)c3ccc(C)cc3)c2)c1	0.19
O=c1[nH]cnc2c(Cl)cc(Cl)cc12	-0.16
CN(c1ccccc1)S(=O)(=O)c1cccc(C(=O)Nc2ccccc2)c1	-0.01
CN(c1ccccc1)S(=O)(=O)c1cccc(NCC(=O)Nc2ccc(Br)cc2)c1	-0.01
Cc1ccc(N(C)S(=O)(=O)c2cccc(C(=O)Nc3ccccc3C(F)(F)F)c2)cc1	-0.09
COc1ccc(N(C)S(=O)(=O)c2cccc(C(=O)Nc3ccc(Br)cc3)c2)cc1	1.36
O=C1CCCCC(C(=O)Nc2ccc(-c3nc4ccccc4[nH]3)cc2)N1 (stereo not drawn)	0.16
CNS(=O)(=O)c1ccc(CCC(=O)Nc2ccccc2Cc2ccccc2)cc1	0.07
Cc1cccc(C(=O)OCc2ccc(C(=O)Nc3ccccc3)cc2)c1	-0.03
